These results are taken from PubChem BioAssay (NCI).

Each structure is given as a SMILES string. The panel holds about 83,000 compounds, 20% with a hit somewhere; the sample as a whole holds those more often.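 The test compound was applied at a single concentration to cells in 96-well plates for 48 hours, and percent growth was recorded.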 The source made the active and inactive calls. Rule for the calls: active = growth percent below 10; inactive = the rest.

The experiment concerns MDA-MB-468 breast. Kind of experiment: NCI-60 one-dose screen, 48 h (100 = growth as untreated, 0 = no growth, -100 = all killed). The conditions noted are these: 10 µM unless noted.
In the case of `COc1ccn2c(C(C)=O)cc(C(=O)c3ccc4c(c3)Sc3ccccc3N4)c2c1`, the growth was -4.11% (active). Next, `Cc1ccc(NC(=O)N[C@@H](Cc2cc(F)cc(F)c2)C(=O)N[C@@H]2C(=O)N3CCC[C@H]3C(=O)N3CCOC[C@H]3C(=O)N[C@@H](C)C(=O)N3C[C@H](C)C[C@H]3C(=O)O[C@H]2C)cc1`: 5.17% (active); `CCOC(=O)c1cc2c(n1Cc1cccc(OC)c1)-c1oncc1CC2`: -2.28% (active); `COc1ccc2[nH]cc(-c3csc4nc(-c5ccccc5)cn34)c2c1`: 21.2% (inactive). Next, `COc1ccc(/C=N/NC2=NC3C(S2)N(C)C(=O)N3C)cc1` (stereo not given): -8.86% (active); `COc1cccc(-c2nc3sccn3c2-c2ccnc(NCCNC(=O)c3ccccc3)n2)c1`: 79.4% (inactive); `COc1cc(C2=NN(C(C)=O)C(c3cccc(Nc4ccnc5cc(C(F)(F)F)ccc45)c3)C2)cc(OC)c1OC` (stereo not given): 50.5% (inactive). Next, `CO/C=C/C(=O)c1cc2cnc3c(=N)cc(NC(=O)C(C)C)c([nH]1)c23`: -54.9% (active); `C/C(=N\O)c1ccc(NC(=O)CSc2nnc(-c3ccccc3)n2-c2ccccc2)cc1`: 75.4% (inactive); `N[C@H]1CCC[C@@H]1NCCCCN1C(=O)c2cccc3cc([N+](=O)[O-])cc(c23)C1=O`: 38.8% (inactive). Consider `CC(=O)[C@H]1CC[C@]2(C)[C@@H]1CC[C@@H]1[C@@]3(C)C/C(=C/c4cccnc4)C(=O)C(C)(C)[C@@H]3CC[C@]12C`, for which the growth is 60.3% (inactive).

`CCN(CC)c1ccc(C(=C2C=CC(=[N+](CC)Cc3cccc(S(=O)(=O)O)c3)C=C2)c2ccc(N(CC)Cc3cccc(S(=O)(=O)O)c3)cc2)cc1`: the growth was 12.1% (inactive). The figure for `CCOC(=O)c1ccc2c(c1)[n+](=O)c(C(C)=O)c(C(F)(F)F)n2[O-]` is -37% (active); for `COc1ccc(C2CC(c3cccc(Nc4ccncc4)c3)=NN2c2ccc(Cl)cc2)cc1` (stereo not given) it is 45.3% (inactive); for `O=C(N=Nc1c(O)[nH]c2ccccc12)c1cc(-c2ccccc2)on1` it is 109% (inactive). `CCOC(=O)C(CCN(C)C)c1ccccc1` (stereo not given): the growth is 101% (inactive). The figure for `c1ccc2c(Nc3cccc4ccccc34)cccc2c1` is 61.8% (inactive). The figure for `Cc1nc2ncnc(Cl)c2[nH]1` is 105% (inactive); for `CN=C1C=CC(=C(c2ccc(N(C)C)cc2)c2ccc(N(C)C)cc2)C=C1` it is -47.5% (active). `Cc1cc(C)cc(NCCC#N)c1`: the growth is 107% (inactive).

`CCOC(=O)C1=C(C)NC(SCc2nnc(-c3ccc(Cl)cc3)o2)=NC1c1ccc(Br)cc1` (stereo not given): the growth is 58.2% (inactive). The figure for `O=c1[nH]c(NCc2nnnn2-c2ccc(Br)cc2)nc2sc3c(c12)CCCC3` is 96.9% (inactive); for `COc1cc(-c2nn(-c3cccc(NC(=O)c4ccc(Cl)c(C(F)(F)F)c4)c3)cc2-c2ccncc2)ccc1Cl` it is 54.4% (inactive); for `Cc1ccc2c(c1)Sc1c(ccc3ccccc13)N2` it is 86.6% (inactive).

With `Cc1cc(C)c2c(n1)sc1c(Nc3ccc(O)cc3)ncnc12`, the growth was 23.8% (inactive). Next, `CC(C)CCSc1nc(-c2ccc(F)cc2)c(C#N)c(N2CCN(C)CC2)n1`: 98.3% (inactive); `Cc1cc(C)cc(Nc2ccc([N+](=O)[O-])c(NCCN3CCOCC3)n2)c1`: 20.8% (inactive).

`CC(C)(Cl)CCC1=C(Cl)C(=O)c2ccccc2C1=O`: the growth is -43.5% (active). With `CN=S(=O)(OCCCCCOS(=O)(=NC)c1ccc(C)cc1)c1ccc(C)cc1` (stereo not given), the growth was 83.3% (inactive). The figure for `O=C1NC(=S)N[C@H]1CC(=O)n1cnc2ccccc21` is 86.3% (inactive); for `C#CCn1c(-c2cc(OC)c(OC)cc2Br)nc(-c2ccccc2)c1-c1ccccc1` it is 5.05% (active); for `O=C(Nc1ccc(CN2CCc3nc4cc(O)c(O)cc4cc32)cc1)c1ccc(Cl)c(Cl)c1` it is 97.4% (inactive). Next, `CN1CCN(c2ccc3nc4c(nc3c2C(F)(F)F)C(=O)c2ncccc2C4=O)CC1`: -62.4% (active).

Take `c1ccc(Cc2nn3cc(-c4ccccc4)nc3s2)cc1`: the growth is 101% (inactive). Next, `O=[N+]([O-])c1ccc(-c2cc3c(Nc4ccc(Sc5nc6ccccc6s5)c(Cl)c4)ncnc3s2)cc1`: 26.1% (inactive); `CCOC(=O)C1=C(CSC(=S)N(C2CCCCC2)C2CCCCC2)N(C)C(=O)NC1c1ccccc1` (stereo not given): 47.3% (inactive).

`COc1ccc(-c2nc3sc(-c4cc(OC)c(OC)c(OC)c4)nn3c2/C=C2/C(=O)Nc3ccc(F)cc32)cc1`: the growth was -65.3% (active). Consider `COc1ccc(C(=O)/C=C/c2cc(C(=O)c3cc(OC)c(OC)c(OC)c3)ccc2OC)cc1`, for which the growth was 47.2% (inactive). Next, `CCn1cc(C(=O)N/N=C/c2cccs2)c(=O)c2cc(F)c(N3CCNC(C)C3)c(F)c21` (stereo not given): 55.1% (inactive); `COc1cc(/C=N\NC(=O)c2ccc3nc(-c4ccc(Br)cc4)[nH]c3c2)cc(OC)c1OC`: 37.2% (inactive).
